The values below come from ChEMBL document CHEMBL3988442, “University of Dundee, Small-Polar-MMV Screening Library” (2021).

Experiment [1] deals with T1, Aspartate--tRNA(Asp/Asn) ligase (Mycobacterium tuberculosis (strain ATCC 25618 / H37Rv)) (UniProt P9WFW3).
T1 sequence (whole entry): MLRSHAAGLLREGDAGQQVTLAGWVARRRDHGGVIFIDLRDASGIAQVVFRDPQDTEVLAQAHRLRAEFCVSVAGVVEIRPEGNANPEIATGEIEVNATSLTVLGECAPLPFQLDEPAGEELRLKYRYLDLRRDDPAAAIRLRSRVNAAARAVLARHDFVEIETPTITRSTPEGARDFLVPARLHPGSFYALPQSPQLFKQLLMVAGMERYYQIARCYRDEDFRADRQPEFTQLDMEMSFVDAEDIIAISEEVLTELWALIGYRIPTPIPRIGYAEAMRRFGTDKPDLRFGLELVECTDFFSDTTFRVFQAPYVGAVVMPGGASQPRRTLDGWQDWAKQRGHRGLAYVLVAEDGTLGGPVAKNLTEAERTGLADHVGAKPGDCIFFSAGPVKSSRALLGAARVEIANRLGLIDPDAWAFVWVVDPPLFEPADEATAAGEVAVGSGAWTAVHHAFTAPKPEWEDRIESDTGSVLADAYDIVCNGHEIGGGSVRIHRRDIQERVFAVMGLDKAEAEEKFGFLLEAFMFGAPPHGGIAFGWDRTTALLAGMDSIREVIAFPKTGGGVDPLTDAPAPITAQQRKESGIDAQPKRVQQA
Nature of the experiment: Assay for Asp RNA synthetase-1 from Mycobacterium tuberculosis. The experiment is classed as functional. More on the design: scale not given: direction of the effect not stated beside the values. The conditions noted are these: 30 µM.

Experiment [2] addresses Shiga toxin 2 (Escherichia coli O157:H7) (UniProt P09385+P09386). Nature of the experiment: E. coli 0.157:H7 Shiga Toxin SOP - stx2 screening assay. The experiment is classed as functional. More on the design: scale not given: direction of the effect not stated beside the values. The conditions noted are these: 30 µM.

With `Cc1ccc2c(c1)C1(CC2)CCN(c2nncs2)CC1`, the Percent Effect in experiment [1] was found to be 1.71%; in experiment [2], 6.27%.

As for `COCC(=O)N1CCN(C(=O)c2scnc2C)CC1`, the Percent Effect in experiment [1] was -5.75%; in experiment [2] it was -11%.

As to `CN(C)c1ncnc2c1CCN(CC1CCCC1)CC2`, the Percent Effect was -1.05% in experiment [1] and -5.38% in experiment [2].

Turning to `O=C(NCCN1CCOCC1)c1cc(-c2ccc3c(c2)CCO3)n[nH]1`, the values for the Percent Effect in experiment [1] and in experiment [2] were 2.35% and -67.8%, respectively.

As for `CN(CC(=O)NC1(C#N)CCCC1)C1CCCN(c2cccnn2)C1` (stereo unspecified), the Percent Effect turned out to be 7.28% in experiment [1] and 21.9% in experiment [2].

Consider `Fc1cnc(N2CCCC3(CN(Cc4ccncc4)CCO3)C2)nc1` (stereo unspecified), for which the Percent Effect in experiment [1] is 7.9%; in experiment [2], -0.17%.

`CN(Cc1nccn1CC(F)(F)F)C(=O)c1ccc(F)c(F)c1`: the Percent Effect is 2.69% in experiment [1] and 0.723% in experiment [2].

In the case of `COc1ccc(OCCCN2CCOC(Cn3cccn3)C2)cc1` (stereo unspecified), the Percent Effect in experiment [1] was -0.393%; in experiment [2], 5.03%.

On to `CNC(=O)c1cnc(/C=C/c2cc(OC)cc(OC)c2)s1`, for which the Percent Effect in experiment [1] was 5.76%; in experiment [2] it was -89.3%.

As to `Cc1nc(C)c(C(=O)OCCNc2ncccc2C#N)s1`, the figures for the Percent Effect in experiment [1] and in experiment [2] were 1.71% and -15.1%, respectively.

Consider `CO[C@H]1CCN(c2ccc(C)nn2)[C@H]1Cc1cnn(C)c1`, for which the values for the Percent Effect in experiment [1] and in experiment [2] were 1.39% and 3.96%, respectively.

Turning to `Cc1ccc(-c2ncc(C(=O)NCCNC(=O)C(C)C)s2)c(C)c1`, the figures for the Percent Effect in experiment [1] and in experiment [2] were 2.19% and 11.7%, respectively.

Turning to `CSC(C)C(=O)N1CCCN(Cc2cscn2)CC1` (stereo unspecified), the Percent Effect in experiment [1] is -6.57%; in experiment [2], 25.4%.

For the compound `CCc1nnc2n1CCN(C(=O)c1cc3ccc(F)cc3nc1C)C2`, the Percent Effect in experiment [1] stood at 1.79%; in experiment [2] it was 8.5%.

Consider `CC(C)OCCOCc1cccc(NC(=O)NCCn2ccnc2)c1`, for which the Percent Effect in experiment [1] was 2.56%; in experiment [2], -31.1%.

For the compound `Cc1nccn1C1CCCN(C(=O)COCC(F)(F)F)C1` (stereo unspecified), the Percent Effect in experiment [1] is -1.01%; in experiment [2], -10.2%.

With `CCNc1cc2c(nn1)CCN(C(=O)c1cc3nc(C)ccc3o1)C2`, the Percent Effect was -4.95% in experiment [1] and -51.6% in experiment [2].

As to `Cc1noc([C@@H]2C[C@H]3OCC[C@H]3N(S(=O)(=O)c3cccnc3)C2)n1`, the Percent Effect is -1.34% in experiment [1] and -21.9% in experiment [2].
